Data taken from PubChem BioAssay (EPA / NIEHS).
Records with an inconclusive call do not appear. Activity calls are given as the source filed them. How the source made its calls: active means hit-call score of the fitted dose curve at least 0.9, where 1 is the maximum; inconclusive means response in the unintended direction; inactive means score below 0.9.

target: human Adrenergic, Beta 3 Receptor (Adrb3), ADRB3 (gene 155) (UniProt P13945); test: NVS_GPCR_hAdrb3: NovaScreen (NVS) G Protein-Coupled Receptor Assay for human Adrenergic, Beta 3 Receptor (Adrb3) (AID 2283262)
Protocol: NVS_GPCR_hAdrb3 is a biochemical, single-readout assay that uses extracted gene-proteins from SK-N-MC pretreated with isoproteronol and 8-bromo-cAMP in a cell-free assay. Measurements were taken 1 hour after chemical dosing in a 48-well plate.NVS_GPCR_hAdrb3 is one of one assay component(s) measured or calculated from the NVS_GPCR_hAdrb3 assay. It is designed to make measurements of radioligand binding, a form of binding reporter, as detected with scintillation counting signals by Filter-based radiodetection technology.Data from the assay component NVS_GPCR_hAdrb3 was analyzed into 1 assay endpoint. This assay endpoint, NVS_GPCR_hAdrb3, was analyzed in the positive analysis fitting direction relative to DMSO as the negative control and baseline of activity. Using a type of binding reporter, loss-of-signal activity can be used to understand changes in the binding as they relate to the gene ADRB3. Furthermore, this assay endpoint can be referred to as a primary readout, because the performed assay has only produced 1 assay endpoint. To generalize the intended target to other relatable targets, this assay endpoint is annotated to the gpcr intended target family, where the subfamily is rhodopsin-like receptor.
Binding assays used specific radioligands (tritiated, iodinated) with non-radioactive competitive displacement ligands in agonist or antagonist protocols (as indicated) and various reference compounds and inhibitors to titrate specific binding to receptors and transporters. Most enzyme assays (CYPs, kinases, phosphatases, proteases, HDACs) used recombinant protein and specific substrates (fluorescence mostly, some colorimetric and radioactive) and inhibitors, followed by a biochemical separation of substrate and product. All assays for the biochemical HTS were initially run in duplicate at a single concentration (10 uM for CYP450 assays and 25 uM for all others). […] Each assay was run with positive and negative controls, and concurrent controls on every plate. The follow-up (secondary) screen tested active chemical-pairs in concentration series, as well as a few additional assays not tested in the primary screen, some selected negative inactives, and several cases re-run in the concentration series for confirmatory purposes.

Chain of human Adrenergic, Beta 3 Receptor (Adrb3), ADRB3 (gene 155) (P13945 whole entry, looked up): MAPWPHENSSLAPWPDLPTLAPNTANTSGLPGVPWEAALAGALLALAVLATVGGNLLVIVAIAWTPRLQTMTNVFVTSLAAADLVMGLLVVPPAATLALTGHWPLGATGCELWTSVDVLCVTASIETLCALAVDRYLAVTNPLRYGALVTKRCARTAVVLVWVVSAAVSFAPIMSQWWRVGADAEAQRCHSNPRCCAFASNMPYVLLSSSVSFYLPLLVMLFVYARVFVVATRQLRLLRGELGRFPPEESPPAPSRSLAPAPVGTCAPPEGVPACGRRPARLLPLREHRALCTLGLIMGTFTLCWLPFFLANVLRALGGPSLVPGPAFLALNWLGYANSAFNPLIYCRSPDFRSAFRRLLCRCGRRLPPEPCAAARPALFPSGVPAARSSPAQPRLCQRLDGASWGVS

| Compound | AC50 | outcome |
| --- | --- | --- |
| CCOC(=O)O[C@H](C)OC(=O)c1ccc2c(c1)cc(C(=O)NC1CCN(C(C)C)CC1)n2Cc1cc(-c2ccc(Cl)s2)on1 | 20 µM (active) |  |
| CC(O)CC(C)(C)O (centres undefined) | 0.159 µM (active) |  |
| Clc1cc(Cl)c2c(c1)N=C1CCCCCN1C2 |  | inactive |
| CCCCCCCCN(C)CCCCCCCC |  | inactive |
| CN(C)c1ccc(C(=C2C=CC(=[N+](C)C)C=C2)c2ccc(N(C)C)cc2)cc1 | 16.3 µM (active) |  |
| COc1cccc([C@H](O)C2CCN(CCc3ccc(F)cc3)CC2)c1OC |  | inactive |
| CCCCOC(=O)CC(CC(=O)OCCCC)(OC(C)=O)C(=O)OCCCC |  | inactive |
| Cc1occc1C(=O)Nc1ccc(C(=O)N2CCC(F)(F)/C(=C\C(=O)N3CCC(N4CCCCC4)CC3)c3ccccc32)cc1 |  | inactive |
| NCc1cccc(C2CCN(C(=O)c3ccc(C#Cc4ccccc4F)o3)CC2)c1 |  | inactive |
| Cc1oc2c(NC(=O)c3c(Cl)cccc3Cl)cccc2c1C(C)(C)O |  | inactive |
| CN(C)C(=O)C1(N2CCCCC2)CCN(CC[C@@]2(c3ccc(Cl)c(Cl)c3)CN(C(=O)c3ccccc3)CCO2)CC1 | 23.6 µM (active) |  |
| CCCCCCCCCCCC[N+](C)(C)C | 25 µM (active) |  |
| CCN(CC)C(=O)c1cc(S(=O)(=O)Cc2ccccc2)c(N2CCC(c3ccccc3)CC2)cc1N(CC)CCN(C)C |  | inactive |
| CC/C(=C(/CC)c1ccc(O)cc1)c1ccc(O)cc1 | 13.9 µM (active) |  |
